Our source for the outcome and AC50 values is PubChem BioAssay (EPA / NIEHS).

The AC50 is the midpoint of the concentration-response curve, whichever way the signal moves.

Results filed as inconclusive are left out. Some compounds were tested as several samples or in several runs, with calls that do not always agree. The source made the active and inactive calls. How the source made its calls: active means hit-call score of the fitted dose curve at least 0.9, where 1 is the maximum; inconclusive means response in the unintended direction; inactive means score below 0.9.

Sequence of Bile acid receptor (Homo sapiens) (Q96RI1 whole entry, looked up, the tested form may be a part): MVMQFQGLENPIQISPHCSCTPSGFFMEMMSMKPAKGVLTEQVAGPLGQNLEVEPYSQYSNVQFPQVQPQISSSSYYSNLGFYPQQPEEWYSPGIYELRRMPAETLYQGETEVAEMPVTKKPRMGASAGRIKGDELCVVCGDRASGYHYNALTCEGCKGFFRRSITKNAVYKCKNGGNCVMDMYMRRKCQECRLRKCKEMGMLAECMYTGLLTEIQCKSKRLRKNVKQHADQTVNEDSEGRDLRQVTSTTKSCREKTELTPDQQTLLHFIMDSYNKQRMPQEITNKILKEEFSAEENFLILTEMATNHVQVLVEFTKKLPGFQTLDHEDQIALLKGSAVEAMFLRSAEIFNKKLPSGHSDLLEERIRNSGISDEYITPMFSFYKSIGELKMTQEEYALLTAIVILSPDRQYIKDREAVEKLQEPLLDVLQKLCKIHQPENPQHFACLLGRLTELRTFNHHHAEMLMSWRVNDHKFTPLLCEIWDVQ
Sequence of Glucocorticoid receptor (Homo sapiens) (P04150 whole entry, looked up, the tested form may be a part): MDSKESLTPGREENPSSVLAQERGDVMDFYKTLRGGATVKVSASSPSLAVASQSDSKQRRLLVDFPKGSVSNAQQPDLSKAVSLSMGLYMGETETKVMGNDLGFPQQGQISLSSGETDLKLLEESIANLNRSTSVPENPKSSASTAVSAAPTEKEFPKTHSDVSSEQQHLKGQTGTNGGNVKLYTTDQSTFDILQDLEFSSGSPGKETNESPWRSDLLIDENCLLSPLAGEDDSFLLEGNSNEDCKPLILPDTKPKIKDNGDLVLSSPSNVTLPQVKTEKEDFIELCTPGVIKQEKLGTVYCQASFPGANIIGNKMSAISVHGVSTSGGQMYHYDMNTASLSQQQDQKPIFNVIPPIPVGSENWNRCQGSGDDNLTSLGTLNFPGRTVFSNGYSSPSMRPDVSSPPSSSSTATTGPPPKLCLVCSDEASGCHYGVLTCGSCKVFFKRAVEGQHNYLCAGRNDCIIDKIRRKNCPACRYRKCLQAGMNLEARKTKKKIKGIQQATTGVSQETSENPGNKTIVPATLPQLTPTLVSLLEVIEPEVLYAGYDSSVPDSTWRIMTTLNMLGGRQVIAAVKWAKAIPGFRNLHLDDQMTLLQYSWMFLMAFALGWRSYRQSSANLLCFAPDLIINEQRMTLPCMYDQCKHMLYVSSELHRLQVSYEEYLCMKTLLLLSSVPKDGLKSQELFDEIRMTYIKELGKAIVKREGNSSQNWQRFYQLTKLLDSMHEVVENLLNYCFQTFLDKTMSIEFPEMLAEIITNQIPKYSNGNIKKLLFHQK

One test has as its target Glucocorticoid receptor (Homo sapiens) (UniProt P04150). Briefly: ATG_GR_TRANS: Attagene TRANS-FACTORIAL HepG2 Assay for human Glucocorticoid Receptor (GR) (AID 2282978).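 Further: activators score as hits since higher reporter transcript over DMSO is fitted.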 The conditions noted are these: HepG2 Attagene TRANS GR reporter, mRNA transcription. An outline of the steps: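 Readout is reporter transcript from a chimeric GR-Gal4 acting on GAL4-UAS in transfected human HepG2 liver cells after 24 h exposure, quantified by RT-PCR and capillary electrophoresis. Activation fitted upward against DMSO.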
Regarding `COc1ccc2cc(S(=O)(=O)N[C@H](CC(=O)N[C@H](Cc3ccc(CN4[C@H](C)CCC[C@@H]4C)cc3)C(=O)N(C)C(C)C)c3ccc4c(c3)OCO4)ccc2c1`, the call was inactive.
The same measure, in the same setting: with `Cc1c2ccccc2c(C)c2c1ccc1ccccc12` the entry was “inactive”.
Still for that read-out and setting: with `O=C(O)Cn1c(=O)n(Cc2ccc(Br)cc2F)c(=O)c2ccc(Cl)cc21` the entry was “inactive”; with `CCCCCCCCCCCC[N+](C)(C)C`, “inactive”; with `NC(=O)c1nc(-c2cccc(-c3cc(F)ccc3OCC(F)(F)C(F)(F)F)c2)n[nH]1`, “inactive”.
With `CC(C)(C)c1csc(-c2cc3cc(OCc4ccccc4CC(=O)O)ccc3o2)n1`, the compound was classed as inactive.
The same measure, in the same setting: with `CC/C(=C(/CC)c1ccc(O)cc1)c1ccc(O)cc1` the entry was “inactive”.
With `CCOC(=O)O[C@H](C)OC(=O)c1ccc2c(c1)cc(C(=O)NC1CCN(C(C)C)CC1)n2Cc1cc(-c2ccc(Cl)s2)on1`, the compound was classed as inactive.
Still for that read-out and setting: with `COCC(C)OCC(C)OCC(C)O` (stereo not given) the entry was “inactive”; with `CN1C(=O)N(c2ccccc2Br)Cc2cnc(Nc3ccc4c(c3)OCC(CO)O4)nc21` (stereo not given), “inactive”; with `c1ccc(C[n+]2cccc3ccccc32)cc1`, “inactive”.
Consider `CCN(Cc1cccnc1)C(=O)c1cccc(Cl)c1[C@]1(C)C(=O)N(Cc2ccc(OC)cc2OC)c2ccc(Cl)cc21`, for which the compound was classed as inactive.
Still for that read-out and setting: next, `COc1cccc([C@H](O)C2CCN(CCc3ccc(F)cc3)CC2)c1OC`: “inactive”; `O=C1CCC(C2CCCCC2)CC1`: “inactive”; `COc1cc(C(=O)NC2CCN(C)CC2)ccc1Nc1ncc2c(n1)N(C1CCCC1)CC(F)(F)C(=O)N2C`: “inactive”.
The same measure, in the same setting: with `CCO[Si](CCCNC(N)=O)(OCC)OCC` the entry was “inactive”; with `Cc1ccc2oc(CN(Cc3ccccc3)C(=O)Nc3c(F)cc(F)cc3F)c(-c3ccc(Cl)cc3)c2c1`, “inactive”.
Same read-out and setting: next, `O=C(OCCCCCCOC(=O)c1ccccc1)c1ccccc1`: “inactive”; `CC(C)(c1cc(Br)c(O)c(Br)c1)c1cc(Br)c(O)c(Br)c1`: “inactive”; `C[C@]12CC[C@@H]3c4ccc(O)cc4CC[C@H]3[C@@H]1CC[C@H]2O`: “inactive”.
For `Clc1ccccc1C(c1ccccc1)(c1ccccc1)n1ccnc1`, the result was inactive.
On the same count and under the same terms, next, `CCCCOC(=O)CC(CC(=O)OCCCC)(OC(C)=O)C(=O)OCCCC`: “inactive”.

The target in another test is Bile acid receptor (Homo sapiens) (UniProt Q96RI1). Briefly: ATG_FXR_TRANS: Attagene TRANS-FACTORIAL HepG2 Assay for Farnesoid X Receptor (FXR) (AID 2282979).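 Further: hits raise reporter mRNA above DMSO so AC50 marks FXR activation.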 The settings on record: HepG2 Attagene TRANS FXR-GAL4 reporter transcription. An outline of the steps:
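Read-out: fluorescent reporter transcripts quantified by capillary electrophoresis after RT-PCR of total RNA. Source cells were HepG2 transiently carrying chimeric NR-GAL4 plus GAL4-UAS reporter units, dosed 24 h. Activity fitted upward relative to DMSO baseline.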
`O=c1c(-c2ccc(O)cc2)coc2cc(O)cc(O)c12`: the outcome was inactive.
Still for that read-out and setting: with `O=C(O)c1ccccc1-n1cc(C(=O)O)c(=O)c2cc(Nc3c(F)cc(F)cc3Cl)c(Cl)cc21` the entry was “inactive”; with `Cc1cc(F)ccc1-c1cc(N2CC[C@@H](O)[C@H]2CO)ncc1N(C)C(=O)C(C)(C)c1cc(C(F)(F)F)cc(C(F)(F)F)c1`, “inactive”.
For the compound `CCCCOC(=O)c1ccc(O)cc1`, the AC50 is 66.1 µM (active) and the outcome was inactive.
For the compound `O=C(O)Cc1cc(I)c(Oc2ccc(O)c(I)c2)c(I)c1`, the result was inactive.
In the case of `Cc1oc2c(NC(=O)c3c(Cl)cccc3Cl)cccc2c1C(C)(C)O`, the call was inactive.
Still for that read-out and setting: with `CC(=O)N1CCN(c2ccc(OC[C@H]3CO[C@](Cn4ccnc4)(c4ccc(Cl)cc4Cl)O3)cc2)CC1` the entry was “inactive”.
Regarding `CCCCCCCCOC(=O)c1cc(O)c(O)c(O)c1`, the AC50 is 43 µM (active).
Take `Cc1cn([C@H]2C[C@H](N=[N+]=[N-])[C@@H](CO)O2)c(=O)[nH]c1=O`: the result was inactive.
Same read-out and setting: with `CN(C)C(=O)C1(N2CCCCC2)CCN(CC[C@@]2(c3ccc(Cl)c(Cl)c3)CN(C(=O)c3ccccc3)CCO2)CC1` the entry was “inactive”; with `O=C(Nc1ccc(Cl)cc1)Nc1ccc(Cl)c(Cl)c1`, “inactive”; with `O=CCCCC=O`, “inactive”.
On the same count and under the same terms, next, `COc1ccc2cc(S(=O)(=O)N[C@H](CC(=O)N[C@H](Cc3ccc(CN4[C@H](C)CCC[C@@H]4C)cc3)C(=O)N(C)C(C)C)c3ccc4c(c3)OCO4)ccc2c1`: “inactive”; `Cc1c2ccccc2c(C)c2c1ccc1ccccc12`: “inactive”.
Same read-out and setting: with `O=C(O)Cn1c(=O)n(Cc2ccc(Br)cc2F)c(=O)c2ccc(Cl)cc21` the entry was “inactive”; with `CCCCCCCCCCCC[N+](C)(C)C`, “inactive”; with `NC(=O)c1nc(-c2cccc(-c3cc(F)ccc3OCC(F)(F)C(F)(F)F)c2)n[nH]1`, “inactive”.
As for `CC(C)(C)c1csc(-c2cc3cc(OCc4ccccc4CC(=O)O)ccc3o2)n1`, the result was inactive.
The same measure, in the same setting: next, `CC/C(=C(/CC)c1ccc(O)cc1)c1ccc(O)cc1`: “inactive”; `CCOC(=O)O[C@H](C)OC(=O)c1ccc2c(c1)cc(C(=O)NC1CCN(C(C)C)CC1)n2Cc1cc(-c2ccc(Cl)s2)on1`: “inactive”; `COCC(C)OCC(C)OCC(C)O` (stereo not given): “inactive”.
Still for that read-out and setting: next, `CN1C(=O)N(c2ccccc2Br)Cc2cnc(Nc3ccc4c(c3)OCC(CO)O4)nc21` (stereo not given): “inactive”; `c1ccc(C[n+]2cccc3ccccc32)cc1`: “inactive”.
Consider `CCN(Cc1cccnc1)C(=O)c1cccc(Cl)c1[C@]1(C)C(=O)N(Cc2ccc(OC)cc2OC)c2ccc(Cl)cc21`, for which the AC50 was 2.58 µM (active).
In the case of `COc1cccc([C@H](O)C2CCN(CCc3ccc(F)cc3)CC2)c1OC`, the result was inactive.
Same read-out and setting: with `O=C1CCC(C2CCCCC2)CC1` the entry was “inactive”; with `COc1cc(C(=O)NC2CCN(C)CC2)ccc1Nc1ncc2c(n1)N(C1CCCC1)CC(F)(F)C(=O)N2C`, “inactive”; with `CCO[Si](CCCNC(N)=O)(OCC)OCC`, “inactive”.
Still for that read-out and setting: next, `O=C(OCCCCCCOC(=O)c1ccccc1)c1ccccc1`: “inactive”.
The same measure, in the same setting: next, `CC(C)(c1cc(Br)c(O)c(Br)c1)c1cc(Br)c(O)c(Br)c1`: “inactive”; `Clc1ccccc1C(c1ccccc1)(c1ccccc1)n1ccnc1`: “inactive”.
For `CCCCOC(=O)CC(CC(=O)OCCCC)(OC(C)=O)C(=O)OCCCC`, the outcome was inactive.
